# Test results from the supplement of paper PMC13380429.
# System: Vero E6 infected with SARS-CoV-2
# Assay: inhibition of SARS-CoV-2 cytopathic effect; higher = more antiviral protection, active = above 15
# Conditions: 100 nM; 48 h
row,SMILES,inhibition of SARS-CoV-2 cytopathic effect
1,Clc1cc(Cl)c(OCC#CI)cc1Cl [haloprogin],-0.9% (inactive)
2,N#C[C@H](O[C@@H]1O[C@H](CO[C@@H]2O[C@H](CO)[C@@H](O)[C@H](O)[C@H]2O)[C@@H](O)[C@H](O)[C@H]1O)c1ccccc1 [amygdalin],0.79% (inactive)
3,CC(=O)SC[C@@H](C)C(=O)N1CCC[C@H]1C(=O)N[C@@H](Cc1ccccc1)C(=O)O [alacepril],0.98% (inactive)
4,Cc1ccc(-n2nc(C(C)(C)C)cc2NC(=O)NCc2cc(F)ccc2Oc2ccc3c(cnn3CCO)c2)cc1 [pexmetinib],0.01% (inactive)
5,CC(C)NCC(O)COc1cccc2[nH]c3ccccc3c12 (stereo not given) [carazolol],-1.61% (inactive)
6,CCOC(=O)Nc1cc(-c2ccc(C)c(NS(C)(=O)=O)c2)nn2c(C)nnc12 [bromosporine],-0.65% (inactive)
7,FC(F)(F)c1cc(CO[C@H]2CCCN[C@H]2c2ccccc2)cc(C(F)(F)F)c1,-5.07% (inactive)
8,Cc1cc(Cl)ccc1OCCCC(=O)NO [droxinostat],1.23% (inactive)
9,CC1(C)[C@H](C(=O)O)N2C(=O)C[C@H]2S1(=O)=O [sulbactam],-2.37% (inactive)
10,CCc1nn(CCO)c(CC)c1Oc1cc(C#N)cc(C#N)c1 [lersivirine],2.57% (inactive)
11,Cc1cc(=O)n(-c2ccccc2)[nH]1 [N-demethylantipyrine],-4.99% (inactive)
12,C/C(=N\Nc1nnc2c(n1)[nH]c1c(C)cccc12)c1ccccn1,1.94% (inactive)
13,Cc1ccc(Cl)cc1N(CC(=O)Nc1c(F)cccc1F)S(C)(=O)=O,-1.24% (inactive)
14,O=C(O)C1(C(=O)O)CCC1.[NH2-].[NH2-].[Pt+2] [carboplatin],4.49% (inactive)
15,O=C(O)c1cc(N2N=C(C(F)(F)F)/C(=C/c3ccc(-c4ccccc4)o3)C2=O)ccc1Cl,0.66% (inactive)
16,CCCCC(CC)CNC(=N)NC(=N)NCCCCCCNC(=N)NC(=N)NCC(CC)CCCC (stereo not given) [alexidine],2.23% (inactive)
17,C[C@H](Cc1ccc(O)c(O)c1)[C@@H](C)Cc1ccc(O)c(O)c1 [masoprocol],2.75% (inactive)
18,O=C1C=Cc2cc(Br)ccc2C1=O [bonaphthone],-2.18% (inactive)
19,COc1ccc(C2CNC(=O)NC2)cc1O[C@H]1C[C@@H]2CC[C@H]1C2 [atizoram],-0.71% (inactive)
20,Cc1ccc2cc(-c3c(C)ccc(C(=O)c4c(-c5ccccc5)n(C)n(-c5ccccc5)c4=O)c3N)ccc2n1,-0.14% (inactive)

row,SMILES,inhibition of SARS-CoV-2 cytopathic effect
1,O=C(Cc1ccc(Cl)c(Cl)c1)N1CCCC[C@@H]1CN1CCCC1,1.57% (inactive)
2,COc1ccc2cc3[n+](cc2c1OC)CCc1cc2c(cc1-3)OCO2 [berberine],-11% (inactive)
3,Oc1nc(-c2ccc(C(F)(F)F)cc2)nc2c1CSCC2,3.97% (inactive)
4,NCC1(CC(=O)O)CCCCC1 [gabapentin],-2.14% (inactive)
5,CCn1c(-c2nonc2N)nc2cncc(C(=O)N3CC[C@H](N)C3)c21,2.3% (inactive)
6,O=C1[O][SbH]23[O]C(=O)C([O]2)C2[O][SbH]4([O]C(=O)C([O]4)C1[O]3)[O]C2=O [antimonyl],-2.02% (inactive)
7,COc1ccc(-c2nc(-c3ccc(-c4cccc(Cl)c4)o3)[nH]c2-c2ccc(OC)cc2)cc1 [neurodazine],4.87% (inactive)
8,O=C(O)C(Cc1ccccc1[N+](=O)[O-])=NNc1nc(-c2ccc(Cl)c(Cl)c2)cs1,-1.01% (inactive)
9,C[N+]12CCCCC1CCC(=C(c1cccs1)c1cccs1)C2 (stereo not given) [tiquizium],2.71% (inactive)
10,O=C(O)CCCCC(CCSCc1ccccc1)SCc1ccccc1 (stereo not given),3.04% (inactive)
11,COC(=O)[C@H](c1ccccc1Cl)N1CCc2sccc2C1 [clopidogrel],1.82% (inactive)
12,CCCCC1=NC2(CCCC2)C(=O)N1Cc1ccc(-c2ccccc2-c2nnn[nH]2)cc1 [irbesartan],0.89% (inactive)
13,CCCCCCCCCCCCCCSCC(=O)O [tetradecylthioacetic-acid],-2.65% (inactive)
14,COc1c(N2C[C@@H]3CCCN[C@@H]3C2)c(F)cc2c(=O)c(C(=O)O)cn(C3CC3)c12 [moxifloxacin],2.33% (inactive)
15,CC(C)(F)C[C@H](N[C@@H](c1ccc(-c2ccc(S(C)(=O)=O)cc2)cc1)C(F)(F)F)C(=O)NC1(C#N)CC1 [odanacatib],-3.49% (inactive)
16,O=c1ncn2nc(Sc3ccc(F)cc3F)ccc2c1-c1c(Cl)cccc1Cl,-1.32% (inactive)
17,COc1ccc(CCNCC(O)COc2cccc(C)c2)cc1OC (stereo not given) [bevantolol],-4.47% (inactive)
18,C[C@@H](CN)CC(=O)O [3-methyl-GABA],1.28% (inactive)
19,Oc1cc(O)c2cc(O)c(-c3cc(O)c(O)c(O)c3)[o+]c2c1 [delphinidin],-0.94% (inactive)
20,O=C(O)c1ccc(Nc2ncc3c(n2)-c2ccc(Cl)cc2C(c2c(F)cccc2F)=NC3)cc1,0.11% (inactive)
